Measured values reported in the supplement of paper PMC11732987, “Enantioselective OTUD7B fragment discovery through chemoproteomics screening and high-throughput optimisation” (Communications Chemistry, 2025).

How the values were obtained:
Experiment in all cases: log2 ratio of Biotin-Ahx-Ub-VS probe labelling (fragment/DMSO); higher = less target engagement (more negative = stronger competition), active = hit call of the paper (q ≤ 0.05, log2 ratio ≤ -1)
Conditions in all cases: compound concentration: 200 uM; treatment time: 3 h
USP42 = molecular target: T1, USP42 (UniProt Q9H9J4)
T1 sequence (whole entry): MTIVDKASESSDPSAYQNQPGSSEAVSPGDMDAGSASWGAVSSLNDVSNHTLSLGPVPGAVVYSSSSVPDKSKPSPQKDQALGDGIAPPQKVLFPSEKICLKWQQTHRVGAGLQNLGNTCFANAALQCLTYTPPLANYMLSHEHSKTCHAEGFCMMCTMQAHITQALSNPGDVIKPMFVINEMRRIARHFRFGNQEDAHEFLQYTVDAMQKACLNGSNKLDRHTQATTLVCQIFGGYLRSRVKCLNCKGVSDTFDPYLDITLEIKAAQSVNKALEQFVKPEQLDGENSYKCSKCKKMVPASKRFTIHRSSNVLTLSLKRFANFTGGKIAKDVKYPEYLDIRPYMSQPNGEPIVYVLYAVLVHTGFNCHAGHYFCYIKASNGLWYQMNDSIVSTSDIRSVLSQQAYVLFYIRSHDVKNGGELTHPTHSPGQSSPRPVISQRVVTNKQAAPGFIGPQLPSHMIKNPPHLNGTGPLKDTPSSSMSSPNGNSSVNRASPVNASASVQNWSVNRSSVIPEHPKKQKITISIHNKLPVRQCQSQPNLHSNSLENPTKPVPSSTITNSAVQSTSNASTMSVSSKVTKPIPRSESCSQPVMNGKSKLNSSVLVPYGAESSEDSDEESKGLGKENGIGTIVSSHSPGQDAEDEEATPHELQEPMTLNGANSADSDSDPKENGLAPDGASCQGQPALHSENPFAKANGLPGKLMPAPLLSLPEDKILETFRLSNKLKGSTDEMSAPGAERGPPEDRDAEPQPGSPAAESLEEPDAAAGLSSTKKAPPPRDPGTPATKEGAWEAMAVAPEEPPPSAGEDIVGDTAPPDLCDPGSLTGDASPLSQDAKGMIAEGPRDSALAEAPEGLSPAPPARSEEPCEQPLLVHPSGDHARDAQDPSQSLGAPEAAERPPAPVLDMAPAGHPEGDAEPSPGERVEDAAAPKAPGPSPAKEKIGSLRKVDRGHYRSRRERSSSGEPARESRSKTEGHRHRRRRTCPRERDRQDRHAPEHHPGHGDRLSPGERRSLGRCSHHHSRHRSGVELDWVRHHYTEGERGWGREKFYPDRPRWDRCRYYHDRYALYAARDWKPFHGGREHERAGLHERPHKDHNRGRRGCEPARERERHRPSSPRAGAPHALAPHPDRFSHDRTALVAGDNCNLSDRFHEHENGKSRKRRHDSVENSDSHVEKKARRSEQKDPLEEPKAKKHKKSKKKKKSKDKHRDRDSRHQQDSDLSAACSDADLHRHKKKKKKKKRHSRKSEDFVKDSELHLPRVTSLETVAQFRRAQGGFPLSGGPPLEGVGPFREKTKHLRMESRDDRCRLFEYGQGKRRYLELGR
In short: (§1)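 Labelling with Biotin-Ahx-Ub-VS (0.5 µM final, 1 h) followed a 3 h triplicate treatment of HEK293T lysate (495 µg per sample, Tris/CHAPS/IGEPAL buffer with protease inhibitors) with fragment at 200 µM or vehicle. Labelled DUBs were NeutrAvidin-enriched, digested with LysC and trypsin, and run by diaPASEF LC-MS/MS. The values, average log2 fragment/vehicle ratios by unpaired t-test, come from global-median-normalised Spectronaut label-free quantities. Proteins with ≥2 unique peptides were used.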

USP46 = USP46 (UniProt P62068)
Chain of USP46 (P62068 whole entry): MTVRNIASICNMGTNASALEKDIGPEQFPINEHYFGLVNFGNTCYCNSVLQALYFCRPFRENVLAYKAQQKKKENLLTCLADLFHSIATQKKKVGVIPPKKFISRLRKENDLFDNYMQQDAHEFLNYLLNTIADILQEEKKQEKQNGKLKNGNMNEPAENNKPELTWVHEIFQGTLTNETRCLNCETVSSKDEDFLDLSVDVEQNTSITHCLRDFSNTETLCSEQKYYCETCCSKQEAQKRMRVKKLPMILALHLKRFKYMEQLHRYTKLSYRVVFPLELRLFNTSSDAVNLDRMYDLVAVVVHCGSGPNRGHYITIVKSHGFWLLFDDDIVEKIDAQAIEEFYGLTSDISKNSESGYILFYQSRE
In short: as §1

USP47 = molecular target: T2, USP47 (UniProt Q96K76)
T2 sequence (whole entry): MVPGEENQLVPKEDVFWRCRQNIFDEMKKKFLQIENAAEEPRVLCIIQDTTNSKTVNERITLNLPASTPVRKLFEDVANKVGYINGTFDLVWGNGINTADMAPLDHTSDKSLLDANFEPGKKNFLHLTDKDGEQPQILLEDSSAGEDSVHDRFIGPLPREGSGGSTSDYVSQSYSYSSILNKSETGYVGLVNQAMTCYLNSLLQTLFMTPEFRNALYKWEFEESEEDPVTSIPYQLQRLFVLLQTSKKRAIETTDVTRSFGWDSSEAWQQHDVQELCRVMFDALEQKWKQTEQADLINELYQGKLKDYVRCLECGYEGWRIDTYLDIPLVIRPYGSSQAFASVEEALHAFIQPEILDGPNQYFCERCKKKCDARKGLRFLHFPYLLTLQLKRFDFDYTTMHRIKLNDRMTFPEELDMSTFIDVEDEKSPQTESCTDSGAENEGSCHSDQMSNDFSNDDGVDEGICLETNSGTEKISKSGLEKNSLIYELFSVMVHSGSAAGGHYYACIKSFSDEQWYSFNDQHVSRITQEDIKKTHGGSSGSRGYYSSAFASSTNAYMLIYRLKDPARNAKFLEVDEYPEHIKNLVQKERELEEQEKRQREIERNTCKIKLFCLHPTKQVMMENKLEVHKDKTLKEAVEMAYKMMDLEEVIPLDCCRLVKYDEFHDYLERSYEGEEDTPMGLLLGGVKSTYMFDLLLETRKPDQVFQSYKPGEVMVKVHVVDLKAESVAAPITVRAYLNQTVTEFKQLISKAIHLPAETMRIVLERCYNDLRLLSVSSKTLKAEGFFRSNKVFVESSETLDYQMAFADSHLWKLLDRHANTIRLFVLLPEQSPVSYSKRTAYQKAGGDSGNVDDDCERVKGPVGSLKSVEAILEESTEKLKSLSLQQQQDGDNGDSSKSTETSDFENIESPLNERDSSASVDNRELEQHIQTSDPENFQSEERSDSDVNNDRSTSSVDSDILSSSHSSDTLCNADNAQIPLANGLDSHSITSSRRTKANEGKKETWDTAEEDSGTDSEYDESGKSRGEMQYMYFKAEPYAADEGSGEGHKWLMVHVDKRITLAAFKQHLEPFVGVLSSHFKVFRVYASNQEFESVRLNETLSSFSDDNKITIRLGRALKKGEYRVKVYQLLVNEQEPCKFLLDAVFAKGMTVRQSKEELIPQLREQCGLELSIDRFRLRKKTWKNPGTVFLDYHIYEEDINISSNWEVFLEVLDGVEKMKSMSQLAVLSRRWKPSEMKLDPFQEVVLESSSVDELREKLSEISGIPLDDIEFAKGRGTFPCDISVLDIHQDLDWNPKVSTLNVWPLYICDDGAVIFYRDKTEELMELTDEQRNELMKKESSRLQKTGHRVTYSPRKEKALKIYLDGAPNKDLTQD
In short: as §1

USP48 = molecular target: T3, USP48 (UniProt Q86UV5)
T3 sequence (whole entry): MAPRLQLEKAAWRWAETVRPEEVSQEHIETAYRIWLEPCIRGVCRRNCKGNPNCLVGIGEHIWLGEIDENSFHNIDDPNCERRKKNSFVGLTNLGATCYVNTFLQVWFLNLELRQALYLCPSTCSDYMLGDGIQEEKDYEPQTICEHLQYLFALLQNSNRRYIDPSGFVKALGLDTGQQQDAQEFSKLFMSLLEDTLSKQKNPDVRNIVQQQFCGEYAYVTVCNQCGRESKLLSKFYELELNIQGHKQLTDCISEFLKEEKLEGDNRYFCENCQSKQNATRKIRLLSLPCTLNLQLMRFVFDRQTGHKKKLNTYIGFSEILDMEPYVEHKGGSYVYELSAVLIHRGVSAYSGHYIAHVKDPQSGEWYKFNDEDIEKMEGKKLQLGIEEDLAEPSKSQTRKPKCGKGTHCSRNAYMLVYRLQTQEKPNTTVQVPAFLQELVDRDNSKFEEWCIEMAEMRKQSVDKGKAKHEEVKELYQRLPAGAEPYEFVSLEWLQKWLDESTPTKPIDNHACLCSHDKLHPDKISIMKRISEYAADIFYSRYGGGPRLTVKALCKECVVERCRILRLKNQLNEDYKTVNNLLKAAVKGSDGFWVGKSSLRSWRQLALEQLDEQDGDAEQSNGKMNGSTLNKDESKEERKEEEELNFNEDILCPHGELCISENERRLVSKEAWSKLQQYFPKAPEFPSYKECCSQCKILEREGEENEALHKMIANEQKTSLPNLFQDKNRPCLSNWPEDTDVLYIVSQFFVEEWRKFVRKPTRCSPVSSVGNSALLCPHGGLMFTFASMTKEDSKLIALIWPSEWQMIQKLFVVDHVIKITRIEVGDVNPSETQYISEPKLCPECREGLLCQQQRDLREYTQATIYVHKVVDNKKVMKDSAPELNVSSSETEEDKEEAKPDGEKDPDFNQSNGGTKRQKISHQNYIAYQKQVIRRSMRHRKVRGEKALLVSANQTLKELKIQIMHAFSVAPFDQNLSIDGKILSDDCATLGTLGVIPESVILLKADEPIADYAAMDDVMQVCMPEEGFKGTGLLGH
In short: as §1

USP5 = molecular target: T4, USP5 (UniProt P45974)
T4 sequence (whole entry): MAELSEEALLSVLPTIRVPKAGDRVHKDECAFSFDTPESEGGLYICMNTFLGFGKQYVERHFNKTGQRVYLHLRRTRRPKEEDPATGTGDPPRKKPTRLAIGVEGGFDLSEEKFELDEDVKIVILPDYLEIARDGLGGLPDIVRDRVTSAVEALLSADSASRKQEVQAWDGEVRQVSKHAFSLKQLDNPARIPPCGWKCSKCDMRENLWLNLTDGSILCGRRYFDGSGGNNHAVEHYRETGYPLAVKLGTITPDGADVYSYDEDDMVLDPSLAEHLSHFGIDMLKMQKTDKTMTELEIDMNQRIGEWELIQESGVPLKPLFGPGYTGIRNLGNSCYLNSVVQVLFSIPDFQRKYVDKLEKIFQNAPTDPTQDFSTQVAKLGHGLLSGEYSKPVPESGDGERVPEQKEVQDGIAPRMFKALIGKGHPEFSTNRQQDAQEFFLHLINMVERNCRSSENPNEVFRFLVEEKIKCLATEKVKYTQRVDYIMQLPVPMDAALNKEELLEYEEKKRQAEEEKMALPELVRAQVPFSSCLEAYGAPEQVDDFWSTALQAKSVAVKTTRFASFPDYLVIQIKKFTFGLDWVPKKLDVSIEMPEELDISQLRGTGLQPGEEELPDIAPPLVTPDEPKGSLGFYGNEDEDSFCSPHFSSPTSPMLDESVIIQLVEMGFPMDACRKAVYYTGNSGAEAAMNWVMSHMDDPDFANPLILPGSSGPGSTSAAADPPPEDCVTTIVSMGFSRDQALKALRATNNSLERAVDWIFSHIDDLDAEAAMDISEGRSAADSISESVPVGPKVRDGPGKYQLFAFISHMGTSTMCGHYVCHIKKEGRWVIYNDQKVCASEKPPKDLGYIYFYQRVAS
In short: as §1

USP54 = USP54 (UniProt Q70EL1)
Chain of USP54 (Q70EL1 whole entry): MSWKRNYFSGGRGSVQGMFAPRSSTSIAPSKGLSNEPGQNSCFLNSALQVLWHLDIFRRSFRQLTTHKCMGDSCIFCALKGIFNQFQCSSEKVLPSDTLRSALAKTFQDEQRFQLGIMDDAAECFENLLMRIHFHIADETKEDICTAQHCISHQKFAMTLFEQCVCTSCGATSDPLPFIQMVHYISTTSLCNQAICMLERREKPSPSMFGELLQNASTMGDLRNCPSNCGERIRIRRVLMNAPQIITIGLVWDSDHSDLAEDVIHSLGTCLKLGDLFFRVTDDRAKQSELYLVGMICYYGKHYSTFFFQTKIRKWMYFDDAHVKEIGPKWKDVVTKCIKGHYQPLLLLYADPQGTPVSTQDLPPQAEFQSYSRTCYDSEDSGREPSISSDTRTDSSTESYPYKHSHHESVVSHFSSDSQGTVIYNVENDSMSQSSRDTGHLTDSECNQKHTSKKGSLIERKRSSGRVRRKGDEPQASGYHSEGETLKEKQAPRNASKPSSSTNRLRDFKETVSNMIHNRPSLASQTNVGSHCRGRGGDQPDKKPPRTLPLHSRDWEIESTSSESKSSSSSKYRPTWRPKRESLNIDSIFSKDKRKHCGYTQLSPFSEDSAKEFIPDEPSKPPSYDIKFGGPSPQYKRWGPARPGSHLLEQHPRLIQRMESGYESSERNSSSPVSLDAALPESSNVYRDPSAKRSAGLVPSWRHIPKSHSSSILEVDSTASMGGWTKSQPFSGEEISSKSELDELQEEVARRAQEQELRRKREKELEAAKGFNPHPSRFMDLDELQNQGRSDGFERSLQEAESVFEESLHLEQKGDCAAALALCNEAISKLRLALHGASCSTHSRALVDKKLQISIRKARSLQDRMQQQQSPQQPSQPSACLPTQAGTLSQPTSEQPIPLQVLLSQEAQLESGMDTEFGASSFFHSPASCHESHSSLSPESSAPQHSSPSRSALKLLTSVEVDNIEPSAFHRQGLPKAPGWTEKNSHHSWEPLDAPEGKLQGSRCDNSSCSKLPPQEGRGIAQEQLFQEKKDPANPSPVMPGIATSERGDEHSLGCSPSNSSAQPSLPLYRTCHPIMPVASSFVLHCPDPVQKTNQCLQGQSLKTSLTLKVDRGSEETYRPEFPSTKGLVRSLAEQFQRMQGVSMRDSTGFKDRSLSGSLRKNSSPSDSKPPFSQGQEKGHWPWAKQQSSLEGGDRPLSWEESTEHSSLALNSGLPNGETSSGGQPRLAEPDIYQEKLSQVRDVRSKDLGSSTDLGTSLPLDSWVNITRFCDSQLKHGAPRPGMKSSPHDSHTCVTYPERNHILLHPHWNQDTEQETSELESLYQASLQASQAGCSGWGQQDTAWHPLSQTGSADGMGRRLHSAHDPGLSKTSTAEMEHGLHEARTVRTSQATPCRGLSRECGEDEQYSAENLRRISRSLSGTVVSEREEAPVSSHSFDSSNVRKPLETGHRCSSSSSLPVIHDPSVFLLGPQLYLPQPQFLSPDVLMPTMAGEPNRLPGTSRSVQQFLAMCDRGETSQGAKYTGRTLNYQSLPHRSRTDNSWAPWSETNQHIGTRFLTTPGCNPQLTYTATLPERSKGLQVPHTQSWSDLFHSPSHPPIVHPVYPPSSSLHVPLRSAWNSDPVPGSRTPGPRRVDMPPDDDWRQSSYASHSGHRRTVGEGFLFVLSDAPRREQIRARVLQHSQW
In short: as §1

USP7 = USP7 (UniProt Q93009)
Chain of USP7 (Q93009 whole entry, looked up): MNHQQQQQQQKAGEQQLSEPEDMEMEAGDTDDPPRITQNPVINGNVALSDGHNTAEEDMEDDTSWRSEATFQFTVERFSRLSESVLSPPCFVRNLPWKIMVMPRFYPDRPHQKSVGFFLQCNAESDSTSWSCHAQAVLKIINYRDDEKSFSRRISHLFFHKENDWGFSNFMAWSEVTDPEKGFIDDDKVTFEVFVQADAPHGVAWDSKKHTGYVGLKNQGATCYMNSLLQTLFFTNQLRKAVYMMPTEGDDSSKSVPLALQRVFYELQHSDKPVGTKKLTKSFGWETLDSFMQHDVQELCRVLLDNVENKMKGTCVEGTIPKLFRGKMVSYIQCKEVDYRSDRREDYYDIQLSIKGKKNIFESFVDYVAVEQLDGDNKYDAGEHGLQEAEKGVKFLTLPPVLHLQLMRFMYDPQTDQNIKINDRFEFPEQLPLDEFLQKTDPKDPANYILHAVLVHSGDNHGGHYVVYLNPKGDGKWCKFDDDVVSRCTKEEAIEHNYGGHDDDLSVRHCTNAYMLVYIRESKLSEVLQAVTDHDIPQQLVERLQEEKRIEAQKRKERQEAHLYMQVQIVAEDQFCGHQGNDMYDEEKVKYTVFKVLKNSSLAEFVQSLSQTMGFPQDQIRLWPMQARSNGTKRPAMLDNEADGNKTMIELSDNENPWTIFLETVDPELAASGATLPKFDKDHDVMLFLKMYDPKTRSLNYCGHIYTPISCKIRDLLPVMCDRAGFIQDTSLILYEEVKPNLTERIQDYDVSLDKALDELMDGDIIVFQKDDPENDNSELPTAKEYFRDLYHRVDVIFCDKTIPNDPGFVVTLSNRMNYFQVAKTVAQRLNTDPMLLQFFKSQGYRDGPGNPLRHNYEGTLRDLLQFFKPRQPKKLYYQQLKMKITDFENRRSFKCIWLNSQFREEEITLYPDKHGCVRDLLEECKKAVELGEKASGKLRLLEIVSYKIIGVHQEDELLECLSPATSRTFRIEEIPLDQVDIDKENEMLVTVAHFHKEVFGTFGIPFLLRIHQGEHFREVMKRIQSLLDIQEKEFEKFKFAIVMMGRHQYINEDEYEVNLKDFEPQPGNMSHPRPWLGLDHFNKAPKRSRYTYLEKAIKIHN
In short: as §1

USP8 = molecular target: T5, USP8 (UniProt P40818)
T5 sequence (whole entry): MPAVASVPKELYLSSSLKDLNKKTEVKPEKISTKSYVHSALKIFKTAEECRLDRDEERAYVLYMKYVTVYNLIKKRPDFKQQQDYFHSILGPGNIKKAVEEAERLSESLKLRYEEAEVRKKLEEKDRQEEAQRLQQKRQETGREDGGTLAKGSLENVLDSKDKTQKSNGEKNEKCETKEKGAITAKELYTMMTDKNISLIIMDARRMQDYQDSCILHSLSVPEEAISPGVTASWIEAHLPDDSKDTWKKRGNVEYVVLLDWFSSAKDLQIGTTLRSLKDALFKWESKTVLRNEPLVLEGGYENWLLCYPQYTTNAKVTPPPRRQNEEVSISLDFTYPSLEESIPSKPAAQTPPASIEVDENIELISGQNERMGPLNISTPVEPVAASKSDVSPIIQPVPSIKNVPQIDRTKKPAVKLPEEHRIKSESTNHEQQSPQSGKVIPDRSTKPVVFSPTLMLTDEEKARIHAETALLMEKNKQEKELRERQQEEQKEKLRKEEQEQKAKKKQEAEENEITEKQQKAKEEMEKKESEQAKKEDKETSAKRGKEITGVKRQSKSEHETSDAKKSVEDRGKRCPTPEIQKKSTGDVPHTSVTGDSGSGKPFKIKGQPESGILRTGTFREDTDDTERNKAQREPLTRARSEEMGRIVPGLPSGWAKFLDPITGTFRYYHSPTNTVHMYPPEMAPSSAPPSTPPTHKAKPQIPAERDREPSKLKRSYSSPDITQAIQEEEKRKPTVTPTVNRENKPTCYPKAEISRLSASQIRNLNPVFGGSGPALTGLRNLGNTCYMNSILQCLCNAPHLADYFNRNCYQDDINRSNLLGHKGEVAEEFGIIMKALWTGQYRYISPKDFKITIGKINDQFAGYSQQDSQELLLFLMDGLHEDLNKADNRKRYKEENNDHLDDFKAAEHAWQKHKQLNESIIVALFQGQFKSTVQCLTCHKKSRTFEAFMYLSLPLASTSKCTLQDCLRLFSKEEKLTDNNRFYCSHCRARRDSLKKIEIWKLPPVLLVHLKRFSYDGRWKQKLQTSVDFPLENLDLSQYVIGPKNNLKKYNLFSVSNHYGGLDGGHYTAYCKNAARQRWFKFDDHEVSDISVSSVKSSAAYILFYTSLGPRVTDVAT
In short: as §1

USP9X = USP9X (UniProt Q93008)
In short: as §1

UniProt O00487 = molecular target: UniProt O00487
Chain of UniProt O00487 (O00487 whole entry): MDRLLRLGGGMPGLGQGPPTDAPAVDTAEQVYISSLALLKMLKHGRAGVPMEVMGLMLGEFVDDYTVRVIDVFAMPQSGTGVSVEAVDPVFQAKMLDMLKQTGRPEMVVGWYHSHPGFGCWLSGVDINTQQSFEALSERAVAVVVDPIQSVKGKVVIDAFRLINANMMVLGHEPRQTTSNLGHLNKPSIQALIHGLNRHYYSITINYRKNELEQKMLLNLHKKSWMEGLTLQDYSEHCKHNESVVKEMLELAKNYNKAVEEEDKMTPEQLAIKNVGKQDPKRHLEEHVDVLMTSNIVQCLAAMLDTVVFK
In short: as §1

Measured: log2 ratio of Biotin-Ahx-Ub-VS probe labelling

O=C(CCl)Nc1cccc(NC(=O)c2ccccc2)c1
inactive: USP42 0.808 | USP46 0.291 | USP47 -0.303 | USP48 -0.0133 | USP5 0.0977 | USP54 -0.543 | USP7 0.0734 | USP8 0.244 | USP9X 0.246 | UniProt O00487 0.00956
